Holding throughout (assay): DAPPL (digital affinity profiling via proximity ligation, sequencing); 10 mM Tris-HCl pH 7.5, 50 mM NaCl, 1 mM DTT, 4% glycerol, room temperature, 30 min; GST-TFs on glutathione beads, 16-mer random dsDNA library, 0.1% formaldehyde crosslink after washing; high values mean tight binding
The target in one assay is T1, FEV (Homo sapiens, UniProt Q99581 1-238).
T1 sequence: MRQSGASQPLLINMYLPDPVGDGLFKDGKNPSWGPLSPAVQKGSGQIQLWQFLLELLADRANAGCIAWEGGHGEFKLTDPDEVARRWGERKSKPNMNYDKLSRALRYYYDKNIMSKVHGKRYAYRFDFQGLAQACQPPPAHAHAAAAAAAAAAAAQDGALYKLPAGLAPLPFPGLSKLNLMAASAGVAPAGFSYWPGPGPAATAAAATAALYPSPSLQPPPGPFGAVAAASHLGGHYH
To be noted: protein: recombinant; tags: N-terminal GST; dsDNA, one strand shown. A digest of the protocol: (§1)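 In yeast, human transcription factors were expressed with a GST fusion, then pulled down on glutathione beads and given DNA barcodes. Pooled with a tag-only sample, they were exposed to 200 nmole of a 16-mer random double-stranded DNA library (Tris/NaCl/DTT/glycerol buffer, room temperature, 30 min), washed, crosslinked with 0.1% formaldehyde, proximity-ligated using BsaI/T4 ligase for 1 h at 37 °C, PCR-amplified and read on an Illumina NextSeq500. Each hexamer's frequency of reads for a factor, divided by the matching frequency for the tag-only sample, gives the binding signal.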

The next assay addresses ETV5 (Homo sapiens, UniProt P41161 1-510). To be noted: protein: recombinant; tags: N-terminal GST; dsDNA, one strand shown. The method in brief: as §1
The target of the next assay is HSF1 (Homo sapiens, UniProt Q00613 1-529). The conditions noted are these: protein: recombinant; tags: N-terminal GST; chain copies: 3; dsDNA, one strand shown. The method in brief: as §1
Sequence of HSF1 (Q00613 whole entry): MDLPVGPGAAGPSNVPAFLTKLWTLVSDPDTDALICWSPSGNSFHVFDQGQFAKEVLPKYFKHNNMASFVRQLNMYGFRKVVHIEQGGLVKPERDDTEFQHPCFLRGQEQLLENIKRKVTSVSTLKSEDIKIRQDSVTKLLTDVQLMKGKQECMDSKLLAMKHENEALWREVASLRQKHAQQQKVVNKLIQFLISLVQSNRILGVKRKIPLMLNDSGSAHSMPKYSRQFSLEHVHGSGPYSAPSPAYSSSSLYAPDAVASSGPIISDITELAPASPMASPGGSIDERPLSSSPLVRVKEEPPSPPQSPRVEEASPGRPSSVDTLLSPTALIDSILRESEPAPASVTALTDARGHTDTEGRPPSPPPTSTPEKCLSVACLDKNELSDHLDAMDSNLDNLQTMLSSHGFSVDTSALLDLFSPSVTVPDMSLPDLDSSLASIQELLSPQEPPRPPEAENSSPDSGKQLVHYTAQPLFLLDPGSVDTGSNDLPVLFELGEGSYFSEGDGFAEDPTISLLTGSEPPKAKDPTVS
The next assay addresses T2, SPIC (Homo sapiens, UniProt Q8N5J4 1-248).
T2 sequence: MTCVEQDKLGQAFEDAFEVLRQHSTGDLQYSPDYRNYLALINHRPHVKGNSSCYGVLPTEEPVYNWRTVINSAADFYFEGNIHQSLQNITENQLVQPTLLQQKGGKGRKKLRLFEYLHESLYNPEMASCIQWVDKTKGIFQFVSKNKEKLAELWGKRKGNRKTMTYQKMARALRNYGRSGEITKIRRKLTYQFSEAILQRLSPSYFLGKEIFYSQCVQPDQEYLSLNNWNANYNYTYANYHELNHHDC
To be noted: protein: recombinant; tags: N-terminal GST; dsDNA, one strand shown. The method in brief:
as §1

Another assay has as its target ELF4 (Homo sapiens, UniProt Q99607 1-663). The conditions noted are these: protein: recombinant; tags: N-terminal GST; dsDNA, one strand shown. A digest of the protocol: as §1
Another assay concerns the target T3, ELK4 (Homo sapiens, UniProt P28324-2 1-405).
T3 sequence: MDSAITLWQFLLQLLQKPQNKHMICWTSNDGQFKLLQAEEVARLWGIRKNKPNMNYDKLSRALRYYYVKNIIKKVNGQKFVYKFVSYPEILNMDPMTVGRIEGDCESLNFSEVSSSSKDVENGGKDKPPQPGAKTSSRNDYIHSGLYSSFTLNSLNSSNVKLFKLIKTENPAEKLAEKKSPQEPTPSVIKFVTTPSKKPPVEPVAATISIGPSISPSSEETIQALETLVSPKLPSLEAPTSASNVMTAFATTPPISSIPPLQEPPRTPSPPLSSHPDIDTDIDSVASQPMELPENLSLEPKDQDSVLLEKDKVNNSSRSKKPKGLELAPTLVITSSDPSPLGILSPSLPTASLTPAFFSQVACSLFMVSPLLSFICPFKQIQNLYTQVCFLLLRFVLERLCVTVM
To be noted: protein: recombinant; tags: N-terminal GST; dsDNA, one strand shown. A digest of the protocol:
as §1

The next assay addresses T4, ETV2 (Homo sapiens, UniProt O00321 1-342).
T4 sequence: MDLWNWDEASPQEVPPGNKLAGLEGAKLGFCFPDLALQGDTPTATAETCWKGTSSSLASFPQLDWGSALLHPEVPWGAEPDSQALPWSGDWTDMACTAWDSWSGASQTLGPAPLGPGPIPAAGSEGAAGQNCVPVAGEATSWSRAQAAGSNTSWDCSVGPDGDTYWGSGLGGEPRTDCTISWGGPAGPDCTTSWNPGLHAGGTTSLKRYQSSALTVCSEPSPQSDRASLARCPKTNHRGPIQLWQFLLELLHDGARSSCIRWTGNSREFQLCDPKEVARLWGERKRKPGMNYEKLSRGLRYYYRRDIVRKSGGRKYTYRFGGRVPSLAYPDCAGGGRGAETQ
The conditions noted are these: protein: recombinant; tags: N-terminal GST; dsDNA, one strand shown. The method in brief:
as §1

For a further assay, the target named is T5, ELF3 (Homo sapiens, UniProt P78545 1-371).
T5 sequence: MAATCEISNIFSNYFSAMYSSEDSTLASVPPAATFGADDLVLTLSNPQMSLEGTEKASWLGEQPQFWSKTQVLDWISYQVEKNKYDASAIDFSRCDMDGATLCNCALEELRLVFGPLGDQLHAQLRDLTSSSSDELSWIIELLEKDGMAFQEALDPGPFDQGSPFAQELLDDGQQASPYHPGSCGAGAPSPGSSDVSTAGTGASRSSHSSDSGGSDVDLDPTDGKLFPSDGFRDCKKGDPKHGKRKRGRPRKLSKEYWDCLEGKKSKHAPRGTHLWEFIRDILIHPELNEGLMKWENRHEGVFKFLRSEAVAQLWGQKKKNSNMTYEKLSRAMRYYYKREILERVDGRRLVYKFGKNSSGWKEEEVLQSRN
The conditions noted are these: protein: recombinant; tags: N-terminal GST; dsDNA, one strand shown. The method in brief:
as §1

The next assay concerns the target CRX (Homo sapiens, UniProt O43186 1-299). The conditions noted are these: protein: recombinant; tags: N-terminal GST; dsDNA, one strand shown. A digest of the protocol: as §1
Another assay deals with ETV1 (Homo sapiens, UniProt P50549 1-477). To be noted: protein: recombinant; tags: N-terminal GST; dsDNA, one strand shown. The method in brief:
as §1

Sequence of CRX (O43186 whole entry): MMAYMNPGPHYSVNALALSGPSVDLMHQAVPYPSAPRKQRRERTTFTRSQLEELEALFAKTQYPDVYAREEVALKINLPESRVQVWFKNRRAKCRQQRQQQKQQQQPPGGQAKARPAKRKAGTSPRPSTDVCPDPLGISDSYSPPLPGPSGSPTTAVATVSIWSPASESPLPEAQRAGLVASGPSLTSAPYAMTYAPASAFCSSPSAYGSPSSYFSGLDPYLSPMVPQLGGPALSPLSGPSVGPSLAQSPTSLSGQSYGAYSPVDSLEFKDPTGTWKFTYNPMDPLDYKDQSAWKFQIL
Sequence of ETV1 (P50549 whole entry): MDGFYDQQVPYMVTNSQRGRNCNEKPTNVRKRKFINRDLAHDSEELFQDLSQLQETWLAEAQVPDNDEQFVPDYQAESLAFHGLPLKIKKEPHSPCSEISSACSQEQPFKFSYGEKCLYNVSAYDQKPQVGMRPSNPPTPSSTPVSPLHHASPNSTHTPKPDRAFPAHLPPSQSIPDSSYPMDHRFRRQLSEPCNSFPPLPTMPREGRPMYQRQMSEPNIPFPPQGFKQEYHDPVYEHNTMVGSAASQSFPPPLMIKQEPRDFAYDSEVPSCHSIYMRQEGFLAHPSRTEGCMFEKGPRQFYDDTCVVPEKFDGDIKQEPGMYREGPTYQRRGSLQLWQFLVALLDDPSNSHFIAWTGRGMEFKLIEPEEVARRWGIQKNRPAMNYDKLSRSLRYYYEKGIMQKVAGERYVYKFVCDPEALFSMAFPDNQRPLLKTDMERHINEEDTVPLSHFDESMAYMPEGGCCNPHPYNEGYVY
Sequence of ETV5 (P41161 whole entry): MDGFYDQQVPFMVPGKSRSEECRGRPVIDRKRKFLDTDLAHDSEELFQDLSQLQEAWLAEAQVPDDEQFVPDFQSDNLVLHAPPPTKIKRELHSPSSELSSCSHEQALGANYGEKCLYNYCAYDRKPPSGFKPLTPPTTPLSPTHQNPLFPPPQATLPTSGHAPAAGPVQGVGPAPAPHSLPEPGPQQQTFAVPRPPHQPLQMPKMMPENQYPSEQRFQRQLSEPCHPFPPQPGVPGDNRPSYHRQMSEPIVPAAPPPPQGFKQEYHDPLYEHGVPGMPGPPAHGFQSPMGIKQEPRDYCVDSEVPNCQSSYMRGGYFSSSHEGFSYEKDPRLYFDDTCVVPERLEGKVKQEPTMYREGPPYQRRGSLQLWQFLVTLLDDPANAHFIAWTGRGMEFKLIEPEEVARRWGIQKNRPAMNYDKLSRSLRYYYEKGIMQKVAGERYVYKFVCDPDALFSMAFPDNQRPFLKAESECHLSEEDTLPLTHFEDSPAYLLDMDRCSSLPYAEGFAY
Sequence of ELF4 (Q99607 whole entry): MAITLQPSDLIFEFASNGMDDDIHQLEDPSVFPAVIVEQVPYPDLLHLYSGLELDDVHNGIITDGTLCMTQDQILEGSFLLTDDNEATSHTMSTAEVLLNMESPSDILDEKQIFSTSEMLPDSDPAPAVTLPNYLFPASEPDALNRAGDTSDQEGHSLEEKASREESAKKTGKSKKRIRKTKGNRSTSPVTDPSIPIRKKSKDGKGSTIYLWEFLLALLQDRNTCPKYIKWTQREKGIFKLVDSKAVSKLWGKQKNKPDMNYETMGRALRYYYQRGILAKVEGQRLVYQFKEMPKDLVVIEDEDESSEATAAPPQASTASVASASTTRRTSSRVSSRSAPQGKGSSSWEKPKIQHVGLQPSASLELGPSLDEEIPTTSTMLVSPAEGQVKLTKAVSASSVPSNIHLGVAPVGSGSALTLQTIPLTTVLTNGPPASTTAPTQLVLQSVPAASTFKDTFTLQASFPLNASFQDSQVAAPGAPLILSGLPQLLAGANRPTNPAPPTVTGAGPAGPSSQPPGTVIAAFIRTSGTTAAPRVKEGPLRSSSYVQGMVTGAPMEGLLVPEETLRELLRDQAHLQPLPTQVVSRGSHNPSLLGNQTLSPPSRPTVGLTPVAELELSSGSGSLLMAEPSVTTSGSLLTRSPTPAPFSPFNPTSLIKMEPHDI

For TAGGGT, the binding signal in the assay with FEV is 1.07 fold enrichment (6-mer frequency, TF over GST control); in the assay with ETV5, 1.08 fold enrichment (6-mer frequency, TF over GST control); with HSF1, 1.06 fold enrichment (6-mer frequency, TF over GST control); in the assay with SPIC, 1.11 fold enrichment (6-mer frequency, TF over GST control); in the assay with ELF4 it was 1.09 fold enrichment (6-mer frequency, TF over GST control); in the assay with ELK4, 1.22 fold enrichment (6-mer frequency, TF over GST control). For the same sequence, the binding signal is 1.16 fold enrichment (6-mer frequency, TF over GST control) with ETV2; 1.1 fold enrichment (6-mer frequency, TF over GST control) with ELF3; 1.2 fold enrichment (6-mer frequency, TF over GST control) with CRX; 1.01 fold enrichment (6-mer frequency, TF over GST control) with ETV1.
In the case of TGATCA, the binding signal with ETV5 is 1.02 fold enrichment (6-mer frequency, TF over GST control); with HSF1, 1.08 fold enrichment (6-mer frequency, TF over GST control); with SPIC, 1.16 fold enrichment (6-mer frequency, TF over GST control); with ELF4, 1.1 fold enrichment (6-mer frequency, TF over GST control); in the assay with ELK4 it was 1.02 fold enrichment (6-mer frequency, TF over GST control); with ETV2, 1.1 fold enrichment (6-mer frequency, TF over GST control). Also, the binding signal was 1.03 fold enrichment (6-mer frequency, TF over GST control) with ELF3 and 1.18 fold enrichment (6-mer frequency, TF over GST control) in the assay with CRX.
Take AAAGGT: the binding signal was 1.05 fold enrichment (6-mer frequency, TF over GST control) in the assay with ETV5; 1.02 fold enrichment (6-mer frequency, TF over GST control) in the assay with HSF1; 1.09 fold enrichment (6-mer frequency, TF over GST control) in the assay with SPIC; 1.02 fold enrichment (6-mer frequency, TF over GST control) with ELF4; 1.05 fold enrichment (6-mer frequency, TF over GST control) in the assay with ELK4; 1.06 fold enrichment (6-mer frequency, TF over GST control) with ETV2. Moreover, in the assay with ELF3, the binding signal is 1.17 fold enrichment (6-mer frequency, TF over GST control).
Turning to CCTCTT, the binding signal was 1.58 fold enrichment (6-mer frequency, TF over GST control) with FEV; 1.68 fold enrichment (6-mer frequency, TF over GST control) with ETV5; 1.4 fold enrichment (6-mer frequency, TF over GST control) in the assay with HSF1; 1.52 fold enrichment (6-mer frequency, TF over GST control) with SPIC; 1.56 fold enrichment (6-mer frequency, TF over GST control) with ELF4; 1.56 fold enrichment (6-mer frequency, TF over GST control) with ELK4. Also, the binding signal was 1.75 fold enrichment (6-mer frequency, TF over GST control) with ETV2; 1.32 fold enrichment (6-mer frequency, TF over GST control) with ELF3; 1.81 fold enrichment (6-mer frequency, TF over GST control) in the assay with CRX; 1.55 fold enrichment (6-mer frequency, TF over GST control) in the assay with ETV1.
On to ATTAGC, for which the binding signal with FEV is 1.05 fold enrichment (6-mer frequency, TF over GST control); with ETV5, 1.04 fold enrichment (6-mer frequency, TF over GST control); with HSF1, 1.87 fold enrichment (6-mer frequency, TF over GST control); in the assay with SPIC, 1.22 fold enrichment (6-mer frequency, TF over GST control); with ELF4, 1.15 fold enrichment (6-mer frequency, TF over GST control); with ELK4, 1.14 fold enrichment (6-mer frequency, TF over GST control). Also, the binding signal is 1.13 fold enrichment (6-mer frequency, TF over GST control) with ETV2; 1.14 fold enrichment (6-mer frequency, TF over GST control) with ELF3; 2.83 fold enrichment (6-mer frequency, TF over GST control) with CRX; 1.16 fold enrichment (6-mer frequency, TF over GST control) in the assay with ETV1.
Take CTCCTG: the binding signal in the assay with FEV is 1.57 fold enrichment (6-mer frequency, TF over GST control); in the assay with ETV5, 1.71 fold enrichment (6-mer frequency, TF over GST control); in the assay with HSF1, 1.52 fold enrichment (6-mer frequency, TF over GST control); with SPIC, 1.37 fold enrichment (6-mer frequency, TF over GST control); in the assay with ELF4 it was 1.65 fold enrichment (6-mer frequency, TF over GST control); with ELK4, 1.35 fold enrichment (6-mer frequency, TF over GST control). The binding signal with ETV2 is 1.62 fold enrichment (6-mer frequency, TF over GST control); with ELF3 it was 1.47 fold enrichment (6-mer frequency, TF over GST control); with CRX it was 1.46 fold enrichment (6-mer frequency, TF over GST control); with ETV1, 1.79 fold enrichment (6-mer frequency, TF over GST control).
As to AAGAAG, the binding signal with ETV5 was 1.08 fold enrichment (6-mer frequency, TF over GST control); with HSF1 it was 1.44 fold enrichment (6-mer frequency, TF over GST control); with SPIC it was 1.23 fold enrichment (6-mer frequency, TF over GST control); with ELF4, 1.06 fold enrichment (6-mer frequency, TF over GST control); with ELK4, 1.18 fold enrichment (6-mer frequency, TF over GST control); in the assay with ETV2, 1.19 fold enrichment (6-mer frequency, TF over GST control). Also, the binding signal in the assay with ELF3 was 1.26 fold enrichment (6-mer frequency, TF over GST control); with CRX, 1.21 fold enrichment (6-mer frequency, TF over GST control); with ETV1 it was 1.1 fold enrichment (6-mer frequency, TF over GST control).
In the case of TGGGTT, the binding signal is 1.06 fold enrichment (6-mer frequency, TF over GST control) with ETV5; 1.03 fold enrichment (6-mer frequency, TF over GST control) with HSF1; 1.07 fold enrichment (6-mer frequency, TF over GST control) in the assay with SPIC; 1.09 fold enrichment (6-mer frequency, TF over GST control) with ELF4; 1.03 fold enrichment (6-mer frequency, TF over GST control) with ELK4; 1.08 fold enrichment (6-mer frequency, TF over GST control) with ETV2. For the same sequence, in the assay with ELF3, the binding signal was 1.11 fold enrichment (6-mer frequency, TF over GST control).

The values are drawn from publication PMC7862700, “An all-to-all approach to the identification of sequence-specific readers for epigenetic DNA modifications on cytosine”.
